What all share (assay): DAPPL (digital affinity profiling via proximity ligation, sequencing); 10 mM Tris-HCl pH 7.5, 50 mM NaCl, 1 mM DTT, 4% glycerol, room temperature, 30 min; GST-TFs on glutathione beads, 16-mer random dsDNA library, 0.1% formaldehyde crosslink after washing; high values mean tight binding
Assay [1] concerns the target T1, FEV (Homo sapiens, UniProt Q99581 1-238).
T1 sequence: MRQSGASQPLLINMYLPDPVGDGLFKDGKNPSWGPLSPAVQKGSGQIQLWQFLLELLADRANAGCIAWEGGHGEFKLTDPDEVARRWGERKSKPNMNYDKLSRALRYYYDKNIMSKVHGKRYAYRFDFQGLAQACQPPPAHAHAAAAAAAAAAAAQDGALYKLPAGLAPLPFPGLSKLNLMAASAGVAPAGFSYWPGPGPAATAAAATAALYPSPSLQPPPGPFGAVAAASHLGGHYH
To be noted: protein: recombinant; tags: N-terminal GST; dsDNA, one strand shown. The procedure, abridged: (§1)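 In yeast, human transcription factors were expressed with a GST fusion, then pulled down on glutathione beads and given DNA barcodes. Pooled with a tag-only sample, they were exposed to 200 nmole of a 16-mer random double-stranded DNA library (Tris/NaCl/DTT/glycerol buffer, room temperature, 30 min), washed, crosslinked with 0.1% formaldehyde, proximity-ligated using BsaI/T4 ligase for 1 h at 37 °C, PCR-amplified and read on an Illumina NextSeq500. Each hexamer's frequency of reads for a factor, divided by the matching frequency for the tag-only sample, gives the binding signal.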

The target of assay [2] is ETV5 (Homo sapiens, UniProt P41161 1-510). The following applies: protein: recombinant; tags: N-terminal GST; dsDNA, one strand shown. The essentials:
as §1

Assay [3] deals with HSF1 (Homo sapiens, UniProt Q00613 1-529). To be noted: protein: recombinant; tags: N-terminal GST; chain copies: 3; dsDNA, one strand shown. The procedure, abridged: as §1
Sequence of HSF1 (Q00613 whole entry): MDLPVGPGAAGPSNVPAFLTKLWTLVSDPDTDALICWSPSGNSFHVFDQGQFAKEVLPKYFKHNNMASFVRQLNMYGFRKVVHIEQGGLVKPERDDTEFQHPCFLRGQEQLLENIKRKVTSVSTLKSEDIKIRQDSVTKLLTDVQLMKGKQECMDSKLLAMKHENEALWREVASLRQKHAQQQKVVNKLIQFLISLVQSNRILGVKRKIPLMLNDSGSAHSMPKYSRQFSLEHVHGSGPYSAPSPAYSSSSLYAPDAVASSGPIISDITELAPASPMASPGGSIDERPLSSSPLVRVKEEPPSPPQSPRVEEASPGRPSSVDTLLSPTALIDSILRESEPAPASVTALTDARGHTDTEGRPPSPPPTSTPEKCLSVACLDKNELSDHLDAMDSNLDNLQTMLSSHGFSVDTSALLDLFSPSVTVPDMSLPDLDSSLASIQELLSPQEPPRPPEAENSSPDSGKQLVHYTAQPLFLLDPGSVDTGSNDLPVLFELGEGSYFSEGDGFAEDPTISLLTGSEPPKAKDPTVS
The target of assay [4] is T2, SPIC (Homo sapiens, UniProt Q8N5J4 1-248).
T2 sequence: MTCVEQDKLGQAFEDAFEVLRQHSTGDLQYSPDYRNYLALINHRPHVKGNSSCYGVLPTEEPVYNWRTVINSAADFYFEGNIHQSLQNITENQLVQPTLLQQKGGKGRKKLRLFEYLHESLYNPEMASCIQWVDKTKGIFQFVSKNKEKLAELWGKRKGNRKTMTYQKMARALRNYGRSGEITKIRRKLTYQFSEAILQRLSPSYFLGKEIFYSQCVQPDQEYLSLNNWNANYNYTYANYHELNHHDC
The following applies: protein: recombinant; tags: N-terminal GST; dsDNA, one strand shown. The essentials: as §1

Assay [5] concerns the target ELF4 (Homo sapiens, UniProt Q99607 1-663). The following applies: protein: recombinant; tags: N-terminal GST; dsDNA, one strand shown. The procedure, abridged: as §1
The target in assay [6] is T3, ELK4 (Homo sapiens, UniProt P28324-2 1-405).
T3 sequence: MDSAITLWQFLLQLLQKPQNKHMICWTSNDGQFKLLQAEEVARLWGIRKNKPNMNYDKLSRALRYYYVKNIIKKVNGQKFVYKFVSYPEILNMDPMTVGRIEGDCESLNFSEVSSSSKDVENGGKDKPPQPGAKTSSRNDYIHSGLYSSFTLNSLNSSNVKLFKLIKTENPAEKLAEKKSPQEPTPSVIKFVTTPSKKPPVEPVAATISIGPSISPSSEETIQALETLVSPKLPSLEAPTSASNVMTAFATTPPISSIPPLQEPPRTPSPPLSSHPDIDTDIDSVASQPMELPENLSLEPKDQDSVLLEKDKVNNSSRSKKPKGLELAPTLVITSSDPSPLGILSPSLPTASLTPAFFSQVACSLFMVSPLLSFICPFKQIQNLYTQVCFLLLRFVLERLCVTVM
To be noted: protein: recombinant; tags: N-terminal GST; dsDNA, one strand shown. The essentials:
as §1

Assay [7] has as its target T4, ETV2 (Homo sapiens, UniProt O00321 1-342).
T4 sequence: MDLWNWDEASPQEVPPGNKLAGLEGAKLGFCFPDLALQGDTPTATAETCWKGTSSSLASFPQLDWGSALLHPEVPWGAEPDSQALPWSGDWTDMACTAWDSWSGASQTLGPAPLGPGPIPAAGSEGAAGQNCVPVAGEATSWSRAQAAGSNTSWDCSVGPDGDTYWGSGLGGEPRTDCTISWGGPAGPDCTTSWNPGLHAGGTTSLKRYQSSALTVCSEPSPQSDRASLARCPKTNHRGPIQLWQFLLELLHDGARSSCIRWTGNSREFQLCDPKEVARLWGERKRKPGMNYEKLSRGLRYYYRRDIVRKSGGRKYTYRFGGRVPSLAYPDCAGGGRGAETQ
To be noted: protein: recombinant; tags: N-terminal GST; dsDNA, one strand shown. The procedure, abridged:
as §1

Assay [8] has as its target T5, ELF3 (Homo sapiens, UniProt P78545 1-371).
T5 sequence: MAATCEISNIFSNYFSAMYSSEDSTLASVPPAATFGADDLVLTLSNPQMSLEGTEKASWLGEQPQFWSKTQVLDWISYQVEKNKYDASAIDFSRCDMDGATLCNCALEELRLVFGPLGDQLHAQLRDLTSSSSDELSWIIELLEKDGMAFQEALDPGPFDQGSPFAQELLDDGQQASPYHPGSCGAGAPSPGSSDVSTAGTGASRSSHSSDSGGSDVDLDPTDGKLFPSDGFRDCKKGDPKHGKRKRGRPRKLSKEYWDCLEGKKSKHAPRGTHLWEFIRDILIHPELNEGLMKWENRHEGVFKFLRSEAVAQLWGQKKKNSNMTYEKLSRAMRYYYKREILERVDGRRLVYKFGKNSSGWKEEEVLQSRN
The following applies: protein: recombinant; tags: N-terminal GST; dsDNA, one strand shown. The procedure, abridged: as §1

In assay [9] the target is CRX (Homo sapiens, UniProt O43186 1-299). To be noted: protein: recombinant; tags: N-terminal GST; dsDNA, one strand shown. The procedure, abridged:
as §1

For assay [10], the target named is ETV1 (Homo sapiens, UniProt P50549 1-477). The following applies: protein: recombinant; tags: N-terminal GST; dsDNA, one strand shown. The procedure, abridged:
as §1

Assay [11] has as its target T6, ERF (Homo sapiens, UniProt P50548 1-548).
T6 sequence: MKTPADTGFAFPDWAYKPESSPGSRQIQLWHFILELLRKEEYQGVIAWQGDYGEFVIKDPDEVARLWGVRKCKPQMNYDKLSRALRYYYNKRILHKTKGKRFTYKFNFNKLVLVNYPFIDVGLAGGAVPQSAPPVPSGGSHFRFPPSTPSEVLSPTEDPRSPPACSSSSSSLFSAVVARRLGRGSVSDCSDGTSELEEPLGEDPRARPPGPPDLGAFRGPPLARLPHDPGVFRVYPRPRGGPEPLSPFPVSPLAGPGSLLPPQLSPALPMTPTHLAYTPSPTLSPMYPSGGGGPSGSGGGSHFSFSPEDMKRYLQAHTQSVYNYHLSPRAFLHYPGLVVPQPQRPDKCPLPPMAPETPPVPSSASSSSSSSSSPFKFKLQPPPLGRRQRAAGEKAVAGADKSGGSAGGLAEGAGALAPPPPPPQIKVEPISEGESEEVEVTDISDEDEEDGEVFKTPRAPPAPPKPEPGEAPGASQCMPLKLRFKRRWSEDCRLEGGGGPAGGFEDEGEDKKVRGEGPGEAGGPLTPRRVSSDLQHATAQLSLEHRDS
The following applies: protein: recombinant; tags: N-terminal GST; dsDNA, one strand shown. The essentials:
as §1

The target of assay [12] is T7, ETV3L (Homo sapiens, UniProt Q6ZN32 1-361).
T7 sequence: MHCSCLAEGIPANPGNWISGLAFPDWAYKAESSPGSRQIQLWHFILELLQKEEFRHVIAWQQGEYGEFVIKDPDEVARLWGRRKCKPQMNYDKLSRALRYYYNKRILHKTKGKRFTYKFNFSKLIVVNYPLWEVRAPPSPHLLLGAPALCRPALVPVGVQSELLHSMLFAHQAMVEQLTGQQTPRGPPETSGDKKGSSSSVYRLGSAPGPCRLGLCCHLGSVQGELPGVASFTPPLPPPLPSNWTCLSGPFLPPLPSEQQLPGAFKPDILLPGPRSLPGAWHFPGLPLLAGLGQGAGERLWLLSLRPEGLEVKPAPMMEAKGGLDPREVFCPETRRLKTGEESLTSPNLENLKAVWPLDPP
The following applies: protein: recombinant; tags: N-terminal GST; dsDNA, one strand shown. The procedure, abridged:
as §1

Assay [13] has as its target T8, ETS2 (Homo sapiens, UniProt P15036 1-469).
T8 sequence: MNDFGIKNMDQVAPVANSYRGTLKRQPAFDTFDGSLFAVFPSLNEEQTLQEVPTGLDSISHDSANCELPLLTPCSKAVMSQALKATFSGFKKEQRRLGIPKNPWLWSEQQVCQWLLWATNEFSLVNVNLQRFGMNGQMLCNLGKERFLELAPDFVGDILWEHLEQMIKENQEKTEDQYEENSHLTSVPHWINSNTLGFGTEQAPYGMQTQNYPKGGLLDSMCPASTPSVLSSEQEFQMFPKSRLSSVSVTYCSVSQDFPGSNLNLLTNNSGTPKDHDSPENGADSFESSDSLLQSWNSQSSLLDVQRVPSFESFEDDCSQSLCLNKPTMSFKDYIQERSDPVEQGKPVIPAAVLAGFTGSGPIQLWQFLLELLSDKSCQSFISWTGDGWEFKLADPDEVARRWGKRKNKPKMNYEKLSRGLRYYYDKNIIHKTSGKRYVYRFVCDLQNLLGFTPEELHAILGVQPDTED
The following applies: protein: recombinant; tags: N-terminal GST; dsDNA, one strand shown. The procedure, abridged:
as §1

Assay [14] deals with T9, SPDEF (Homo sapiens, UniProt O95238 1-335).
T9 sequence: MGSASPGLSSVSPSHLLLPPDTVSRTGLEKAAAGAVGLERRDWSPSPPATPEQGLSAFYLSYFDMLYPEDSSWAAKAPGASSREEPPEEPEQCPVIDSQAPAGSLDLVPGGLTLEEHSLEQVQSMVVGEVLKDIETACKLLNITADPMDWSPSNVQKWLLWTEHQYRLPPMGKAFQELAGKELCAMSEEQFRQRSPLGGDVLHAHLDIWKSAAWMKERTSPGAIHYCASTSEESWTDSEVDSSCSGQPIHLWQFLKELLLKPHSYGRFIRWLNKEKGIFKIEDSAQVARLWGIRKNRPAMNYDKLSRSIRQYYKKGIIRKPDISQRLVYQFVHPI
To be noted: protein: recombinant; tags: N-terminal GST; dsDNA, one strand shown. The essentials:
as §1

Assay [15] deals with T10, ETV7 (Homo sapiens, UniProt Q9Y603 1-341).
T10 sequence: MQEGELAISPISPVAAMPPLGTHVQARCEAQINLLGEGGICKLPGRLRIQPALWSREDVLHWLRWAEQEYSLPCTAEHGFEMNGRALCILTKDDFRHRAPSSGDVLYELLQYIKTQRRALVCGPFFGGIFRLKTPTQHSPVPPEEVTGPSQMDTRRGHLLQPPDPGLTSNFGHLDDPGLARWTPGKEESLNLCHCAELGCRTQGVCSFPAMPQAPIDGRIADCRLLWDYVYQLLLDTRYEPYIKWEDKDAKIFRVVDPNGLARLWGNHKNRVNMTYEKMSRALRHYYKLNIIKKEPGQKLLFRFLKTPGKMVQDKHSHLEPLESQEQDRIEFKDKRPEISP
The following applies: protein: recombinant; tags: N-terminal GST; dsDNA, one strand shown. The essentials:
as §1

Assay [16] has as its target T11, ELF5 (Homo sapiens, UniProt Q9UKW6-2 1-255).
T11 sequence: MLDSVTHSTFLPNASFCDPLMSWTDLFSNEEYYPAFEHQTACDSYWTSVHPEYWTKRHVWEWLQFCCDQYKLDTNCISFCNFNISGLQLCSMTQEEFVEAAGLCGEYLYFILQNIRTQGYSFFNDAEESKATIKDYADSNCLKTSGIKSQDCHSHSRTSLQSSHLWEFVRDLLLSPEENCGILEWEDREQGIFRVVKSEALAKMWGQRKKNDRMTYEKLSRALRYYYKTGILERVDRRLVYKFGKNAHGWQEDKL
The following applies: protein: recombinant; tags: N-terminal GST; dsDNA, one strand shown. The essentials: as §1

Assay [17] has as its target T12, ETV3 (Homo sapiens, UniProt P41162-2 1-143).
T12 sequence: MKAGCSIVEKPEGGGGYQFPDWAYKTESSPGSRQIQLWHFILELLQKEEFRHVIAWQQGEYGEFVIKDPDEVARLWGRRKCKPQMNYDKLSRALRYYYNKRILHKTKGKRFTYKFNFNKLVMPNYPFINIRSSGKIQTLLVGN
To be noted: protein: recombinant; tags: N-terminal GST; dsDNA, one strand shown. The essentials:
as §1

In assay [18] the target is ETV6 (Homo sapiens, UniProt P41212 1-452). To be noted: protein: recombinant; tags: N-terminal GST; dsDNA, one strand shown. The essentials: as §1
Sequence of ETV6 (P41212 whole entry): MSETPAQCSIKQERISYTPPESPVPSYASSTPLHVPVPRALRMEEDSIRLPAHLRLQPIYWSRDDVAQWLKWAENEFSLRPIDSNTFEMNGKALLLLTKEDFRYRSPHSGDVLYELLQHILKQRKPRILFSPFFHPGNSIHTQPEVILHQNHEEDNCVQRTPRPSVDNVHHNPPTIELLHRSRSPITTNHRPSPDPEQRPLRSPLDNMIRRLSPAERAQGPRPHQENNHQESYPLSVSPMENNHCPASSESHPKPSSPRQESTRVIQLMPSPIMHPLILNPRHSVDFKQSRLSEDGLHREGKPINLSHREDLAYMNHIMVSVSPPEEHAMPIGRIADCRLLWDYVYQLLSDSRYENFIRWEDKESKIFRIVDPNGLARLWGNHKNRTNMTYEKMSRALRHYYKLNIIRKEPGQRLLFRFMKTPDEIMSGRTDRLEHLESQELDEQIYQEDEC

Sequence of ETV5 (P41161 whole entry): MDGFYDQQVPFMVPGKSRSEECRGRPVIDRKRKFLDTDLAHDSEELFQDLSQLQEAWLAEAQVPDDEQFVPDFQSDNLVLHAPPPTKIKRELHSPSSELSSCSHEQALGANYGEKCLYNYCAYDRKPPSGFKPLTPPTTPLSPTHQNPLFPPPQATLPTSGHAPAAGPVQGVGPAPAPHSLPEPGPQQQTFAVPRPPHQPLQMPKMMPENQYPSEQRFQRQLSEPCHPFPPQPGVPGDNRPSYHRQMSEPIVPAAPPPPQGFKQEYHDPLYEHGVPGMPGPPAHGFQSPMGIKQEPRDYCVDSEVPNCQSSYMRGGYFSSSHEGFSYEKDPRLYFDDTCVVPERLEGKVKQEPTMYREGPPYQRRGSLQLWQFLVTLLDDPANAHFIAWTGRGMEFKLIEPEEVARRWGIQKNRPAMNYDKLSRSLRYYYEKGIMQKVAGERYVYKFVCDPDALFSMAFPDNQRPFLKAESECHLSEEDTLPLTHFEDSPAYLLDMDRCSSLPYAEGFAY
Sequence of ELF4 (Q99607 whole entry): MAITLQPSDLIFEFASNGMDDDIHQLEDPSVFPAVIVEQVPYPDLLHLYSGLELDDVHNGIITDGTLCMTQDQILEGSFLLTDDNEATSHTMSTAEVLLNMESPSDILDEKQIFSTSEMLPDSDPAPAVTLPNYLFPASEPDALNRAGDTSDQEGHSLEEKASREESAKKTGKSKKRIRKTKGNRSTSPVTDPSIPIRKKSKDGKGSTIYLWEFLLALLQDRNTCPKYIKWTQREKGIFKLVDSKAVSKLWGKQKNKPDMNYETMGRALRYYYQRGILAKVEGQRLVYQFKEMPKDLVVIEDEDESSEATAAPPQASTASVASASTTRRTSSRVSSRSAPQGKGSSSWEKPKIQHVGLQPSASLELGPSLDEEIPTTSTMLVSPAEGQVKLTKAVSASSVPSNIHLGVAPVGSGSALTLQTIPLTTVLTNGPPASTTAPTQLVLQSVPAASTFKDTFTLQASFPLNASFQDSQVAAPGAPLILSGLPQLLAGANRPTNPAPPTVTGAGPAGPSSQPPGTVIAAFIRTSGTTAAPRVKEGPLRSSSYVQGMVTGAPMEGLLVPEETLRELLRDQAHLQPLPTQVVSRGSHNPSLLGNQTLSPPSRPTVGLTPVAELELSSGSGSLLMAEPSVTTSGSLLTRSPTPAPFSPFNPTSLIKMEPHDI
Sequence of CRX (O43186 whole entry): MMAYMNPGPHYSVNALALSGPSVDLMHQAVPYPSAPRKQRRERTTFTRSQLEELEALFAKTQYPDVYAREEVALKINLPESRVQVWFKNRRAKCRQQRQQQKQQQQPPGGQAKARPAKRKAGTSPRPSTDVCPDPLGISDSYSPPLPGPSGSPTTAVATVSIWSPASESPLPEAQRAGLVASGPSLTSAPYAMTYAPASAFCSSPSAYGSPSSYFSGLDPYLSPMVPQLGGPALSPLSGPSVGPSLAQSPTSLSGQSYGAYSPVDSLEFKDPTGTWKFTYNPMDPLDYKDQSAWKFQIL
Sequence of ETV1 (P50549 whole entry): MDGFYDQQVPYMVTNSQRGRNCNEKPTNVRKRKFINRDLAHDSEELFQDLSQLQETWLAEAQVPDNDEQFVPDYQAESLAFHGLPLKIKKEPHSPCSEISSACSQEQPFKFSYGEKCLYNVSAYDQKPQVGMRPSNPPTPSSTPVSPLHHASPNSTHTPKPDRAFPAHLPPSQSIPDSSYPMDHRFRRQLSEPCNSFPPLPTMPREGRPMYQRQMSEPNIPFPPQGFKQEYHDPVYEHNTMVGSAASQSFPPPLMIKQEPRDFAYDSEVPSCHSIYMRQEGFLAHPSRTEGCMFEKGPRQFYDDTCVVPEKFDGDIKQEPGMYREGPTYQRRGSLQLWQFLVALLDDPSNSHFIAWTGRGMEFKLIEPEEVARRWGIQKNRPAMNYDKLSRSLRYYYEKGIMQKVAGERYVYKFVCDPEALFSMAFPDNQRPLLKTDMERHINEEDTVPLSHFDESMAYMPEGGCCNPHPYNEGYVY

TACACT: the binding signal in [1] is 1.5 fold enrichment (6-mer frequency, TF over GST control); in assay [2] it was 1.5 fold enrichment (6-mer frequency, TF over GST control); in [3], 1.31 fold enrichment (6-mer frequency, TF over GST control); in assay [4] it was 1.58 fold enrichment (6-mer frequency, TF over GST control); in [5] it was 1.42 fold enrichment (6-mer frequency, TF over GST control); in [6], 1.53 fold enrichment (6-mer frequency, TF over GST control). The binding signal in [7] was 1.46 fold enrichment (6-mer frequency, TF over GST control); in assay [8], 1.36 fold enrichment (6-mer frequency, TF over GST control); in [9], 1.35 fold enrichment (6-mer frequency, TF over GST control); in assay [10] it was 1.59 fold enrichment (6-mer frequency, TF over GST control); in [11], 1.51 fold enrichment (6-mer frequency, TF over GST control); in assay [12], 1.51 fold enrichment (6-mer frequency, TF over GST control). Moreover, the binding signal in assay [13] is 1.49 fold enrichment (6-mer frequency, TF over GST control); in [14], 1.55 fold enrichment (6-mer frequency, TF over GST control); in [15], 1.49 fold enrichment (6-mer frequency, TF over GST control); in assay [16], 1.52 fold enrichment (6-mer frequency, TF over GST control); in assay [17], 1.45 fold enrichment (6-mer frequency, TF over GST control); in assay [18], 1.6 fold enrichment (6-mer frequency, TF over GST control).

Values taken from PMC7862700, “An all-to-all approach to the identification of sequence-specific readers for epigenetic DNA modifications on cytosine”.
